According to PubChem BioAssay (Tox21):
Records with an inconclusive call do not appear. The source made the active and inactive calls. Unless noted, the call rests on the fitted dose curve; in most records, active means well fitted curve in the direction sought with a large enough effect in the repeat runs; inconclusive means weak or mixed curves; inactive means no such curve, though single readings can be large; an effect the other way counts as inactive or inconclusive.

What was measured:
[1] = target: Aryl hydrocarbon receptor (Homo sapiens) (UniProt P35869); test: qHTS assay to identify small molecule that activate the aryl hydrocarbon receptor (AhR) signaling pathway (AID 743085); further: nearly all actives have a fitted effect of over 15% in size; further: potency means the concentration at half of the fitted maximal effect;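 on activation: HG2L7.5c1 human HepG2 liver cells with stably integrated DRE-driven firefly reporter; series mostly up to about 70 µM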
In short: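 Measured in HG2L7.5c1 cells: CellTiter-Fluor signal (30 min incubation, 37C) for viability, then luciferase luminescence (30 min, room temperature). Compound contact time was 24 h at 37C, following a 5 h pre-incubation.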

[2] = target: Peroxisome proliferator-activated receptor gamma (Homo sapiens) (UniProt P37231); test: qHTS assay to identify small molecule agonists of the peroxisome proliferator-activated receptor gamma (PPARg) signaling pathway (AID 743094; active means well fitted activation curve with a large enough effect in the signal ratio in the repeat runs, not every such curve was filed as active; the % refers to the signal ratio)
In short: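 Beta-lactamase FRET fluorescence was the read-out after a 1 h room-temperature substrate step, following 17 h compound treatment at 37C of HEK293H cells expressing a UAS-driven bla reporter responsive to PPARg.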

[3] = target: Peroxisome proliferator-activated receptor gamma (Homo sapiens) (UniProt P37231); test: qHTS assay to identify small molecule antagonists of the peroxisome proliferator-activated receptor gamma (PPARg) signaling pathway (AID 743191; calls by dose curve; further: series mostly up to about 63 µM; nearly all actives have a fitted effect of over 30% in size)
In short: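 GeneBLAzer PPARg UAS-bla HEK293H cells carrying a UAS-driven beta-lactamase reporter were plated at 3000 cells/well, preincubated 5 h at 37C, then given compound for 17 h at 37C; LiveBLAzer B/G FRET substrate was read after 1 h at room temperature.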

[4] = qHTS assay to identify small molecule antagonists of the peroxisome proliferator-activated receptor gamma (PPARg) signaling pathway - cell viability counter screen (AID 743194); further: nearly all actives have a fitted effect of over 55% in size
In short: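 PPARg-UAS-bla HEK293H cells were plated, rested 5 h at 37 C, then treated with compounds plus rosiglitazone (50 nM final) for 17 h at 37 C; viability was then read by CellTiter-Glo luminescence after 30 min at room temperature.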

[5] = qHTS assay for small molecule agonists of the antioxidant response element (ARE) signaling pathway (AID 743202; active means well fitted activation curve with a large enough effect in the signal ratio in the repeat runs, not every such curve was filed as active; the % refers to the signal ratio; further: potency means the concentration at half of the fitted maximal effect)
In short: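 Read-out: LiveBLAzer B/G FRET substrate fluorescence after 2 h at room temperature, following 16 h compound treatment at 37 C of HepG2 cells carrying an ARE-driven beta-lactamase reporter.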

[6] = qHTS assay for small molecule agonists of the antioxidant response element (ARE) signaling pathway - cell viability counter screen (AID 743203; calls by dose curve; further: nearly all actives have a fitted effect of over 55% in size)
In short: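 HepG2 cells carrying ARE-driven beta-lactamase; 2,000 cells/well; 5 hrs plating; compound pinned from DMSO; 16 hrs 37C/5% CO2; CellTiter-Glo added; 30 min RT; luminescence.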

[7] = qHTS assay for small molecule activators of the heat shock response signaling pathway - cell viability counter screen (AID 743209); further: nearly all actives have a fitted effect of over 50% in size
In short: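 Luminescence from CellTiter-Glo, added after the beta-lactamase FRET read, gave the viability signal. Cells were HSE-bla HeLa treated with DMSO-dissolved compounds for 5 h at 37 C following overnight plating.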

[8] = qHTS assay for small molecule activators of the heat shock response signaling pathway (AID 743210; active means well fitted activation curve with a large enough effect in the signal ratio in the repeat runs, with a control signal flat, not every such curve was filed as active; the % refers to the signal ratio; further: series mostly up to about 63 µM)
In short: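 HSE-bla HeLa cells (beta-lactamase reporter under heat shock response elements) were exposed to compounds for 5 h at 37 C, then loaded with LiveBLAzer B/G FRET substrate for 2.5 h at room temperature before fluorescence reading.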

[9] = qHTS assay to identify small molecule agonists of the peroxisome proliferator-activated receptor delta (PPARd) signaling pathway - cell viability counter screen (AID 743211); further: nearly all actives have a fitted effect of over 55% in size
In short: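 Following 5 h plating at 37 C and 5% CO2, PPARd UAS-bla HEK293H cells took up test compounds for 17 h. Viability was quantified by luminescence 30 min after CellTiter-Glo addition at room temperature.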

[10] = qHTS assay to identify small molecule antagonists of the peroxisome proliferator-activated receptor delta (PPARd) signaling pathway - cell viability counter screen (AID 743213); further: nearly all actives have a fitted effect of over 50% in size
In short: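 Agonist-stimulated (L165041, 300 nM final) HEK293H PPARd UAS-bla cells are exposed to compounds for 17 h at 37 C, and ATP-based luminescence (CellTiter-Glo) from the same wells reports cytotoxicity.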

[11] = qHTS assay to identify small molecule agonists of the farnesoid-X-receptor (FXR) signaling pathway - cell viability counter screen (AID 743218); further: nearly all actives have a fitted effect of over 45% in size
In short: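 HEK 293T FXR-bla cells; 5 h pre-incubation, 16 h compound exposure at 37 C; LiveBLAzer substrate 2 h RT, then CellTiter-Glo 30 min RT, luminescence.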

[12] = target: Bile acid receptor (Homo sapiens) (UniProt Q96RI1); test: qHTS assay to identify small molecule agonists of the farnesoid-X-receptor (FXR) signaling pathway (AID 743220; active means well fitted activation curve with a large enough effect in the signal ratio in the repeat runs, not every such curve was filed as active; the % refers to the signal ratio)
In short: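 Beta-lactamase reporter under UAS control in GeneBLAzer FXR HEK 293T cells (5000/well) measured with LiveBLAzer FRET substrate after 2 h at room temperature. Compound exposure lasted 16 h at 37C.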

[13] = qHTS assay to identify small molecule antagonists of the farnesoid-X-receptor (FXR) signaling pathway - cell viability counter screen (AID 743221; active means well fitted cell-killing curve with a large enough effect in the repeat runs, not every such curve was filed as active; further: nearly all actives have a fitted effect of over 50% in size)
In short: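 Compound effects on cell number were measured as CellTiter-Glo luminescence in HEK 293T cells expressing FXR-UAS-bla, after 16 h at 37 C with 50 uM CDCA (final).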

[14] = qHTS assay to identify small molecule agonists of the vitamin D receptor (VDR) signaling pathway - cell viability counter screen (AID 743224); further: series mostly up to about 63 µM; nearly all actives have a fitted effect of over 50% in size
In short: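 Luminescence from CellTiter-Glo, read after 30 min at room temperature, reports viability of VDR-bla cells treated with compounds for 16 h at 37C in the wells used for the beta-lactamase FRET read.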

[15] = target: Peroxisome proliferator-activated receptor delta (Homo sapiens) (UniProt Q03181); test: qHTS assay to identify small molecule agonists of the peroxisome proliferator-activated receptor delta (PPARd) signaling pathway (AID 743212; calls by dose curve)
In short: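 GeneBLAzer PPARd UAS-bla HEK293H cells (beta-lactamase reporter under UAS control), plated and rested 5 h at 37 C, then exposed to compounds in DMSO at 37 C; LiveBLAzer B/G FRET substrate added, 2 h room temperature, fluorescence read.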

[16] = target: Peroxisome proliferator-activated receptor delta (Homo sapiens) (UniProt Q03181); test: qHTS assay to identify small molecule antagonists of the peroxisome proliferator-activated receptor delta (PPARd) signaling pathway (AID 743215; active means well fitted inhibition curve with a large enough effect in the signal ratio in the repeat runs, not every such curve was filed as active; the % refers to the signal ratio; further: series mostly up to about 62 µM)
In short: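 Read-out is beta-lactamase FRET fluorescence, measured 2 h after substrate addition at room temperature. Beforehand, UAS-bla HEK293H cells carrying the PPARd reporter were exposed to compounds with L165041 at 300 nM final for 17 h at 37 C.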

[17] = target: Bile acid receptor (Homo sapiens) (UniProt Q96RI1); test: qHTS assay to identify small molecule antagonists of the farnesoid-X-receptor (FXR) signaling pathway (AID 743217; active means well fitted inhibition curve with a large enough effect in the signal ratio in the repeat runs, not every such curve was filed as active; the % refers to the signal ratio)
In short: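 HEK 293T FXR-UAS-bla, 5000 cells/well; compound + CDCA 50 uM final; 16 h, 37 °C; B/G FRET substrate 2 h RT; fluorescence.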

[18] = target: Vitamin D3 receptor (Homo sapiens) (UniProt P11473); test: qHTS assay to identify small molecule agonists of the vitamin D receptor (VDR) signaling pathway (AID 743222; calls by dose curve)
In short: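 VDR-bla cells, 2,000/well; 4 h preincubation 37C; cpd (DMSO) 16 h; LiveBLAzer B/G substrate 2 h RT; fluorescence intensity read.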

[19] = target: Vitamin D3 receptor (Homo sapiens) (UniProt P11473); test: qHTS assay to identify small molecule antagonists of the vitamin D receptor (VDR) signaling pathway (AID 743223; active means well fitted inhibition curve with a large enough effect in the signal ratio in the repeat runs, not every such curve was filed as active; the % refers to the signal ratio)
In short: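 Beta-lactamase activity in VDR-bla cells is measured by FRET substrate fluorescence (2 h, room temperature) after cells spend 16 h at 37C with test compound and 3 nM final 1alpha,25-dihydroxyvitamin D3.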

[20] = qHTS assay to identify small molecule that activate the aryl hydrocarbon receptor (AhR) signaling pathway - cell viability counter screen (AID 743086);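 further: HepG2 liver cells carrying the AhR DRE luciferase reporter; series mostly up to about 70 µM; nearly all actives have a fitted effect of over 45% in size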
In short: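 HepG2-AhR-luc (HG2L7.5c1) cells, 4000/well, were preincubated 5 h at 37C, exposed to compound in qHTS format for 24 hr at 37C, then given CellTiter-Fluor for 30 min; viability was read as fluorescence in the reporter wells.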

Measured: Potency

Aryl hydrocarbon receptor (Homo sapiens), sequence (P35869 whole entry, looked up): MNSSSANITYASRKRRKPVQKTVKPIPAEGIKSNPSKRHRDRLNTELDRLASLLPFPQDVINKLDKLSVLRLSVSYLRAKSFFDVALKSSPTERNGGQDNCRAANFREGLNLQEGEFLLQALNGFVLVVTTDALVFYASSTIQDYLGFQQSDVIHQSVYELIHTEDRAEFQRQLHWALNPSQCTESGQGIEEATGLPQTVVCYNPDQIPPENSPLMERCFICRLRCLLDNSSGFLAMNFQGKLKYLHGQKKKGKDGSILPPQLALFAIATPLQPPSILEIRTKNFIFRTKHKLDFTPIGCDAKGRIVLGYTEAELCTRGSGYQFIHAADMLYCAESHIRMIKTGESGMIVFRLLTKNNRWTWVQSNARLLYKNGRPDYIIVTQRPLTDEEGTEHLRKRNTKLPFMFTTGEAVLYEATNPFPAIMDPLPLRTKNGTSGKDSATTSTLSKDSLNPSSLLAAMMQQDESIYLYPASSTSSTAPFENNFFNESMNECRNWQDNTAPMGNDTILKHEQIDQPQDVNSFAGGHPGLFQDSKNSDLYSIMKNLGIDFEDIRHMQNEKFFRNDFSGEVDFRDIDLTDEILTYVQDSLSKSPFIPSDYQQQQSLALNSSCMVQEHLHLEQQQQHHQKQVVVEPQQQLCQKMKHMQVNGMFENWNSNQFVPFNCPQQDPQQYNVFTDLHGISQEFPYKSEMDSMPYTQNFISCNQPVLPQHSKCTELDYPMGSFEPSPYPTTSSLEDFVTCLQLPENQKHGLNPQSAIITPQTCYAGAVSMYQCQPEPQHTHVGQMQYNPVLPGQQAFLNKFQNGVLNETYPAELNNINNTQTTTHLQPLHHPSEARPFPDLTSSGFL
Peroxisome proliferator-activated receptor delta (Homo sapiens), sequence (Q03181 whole entry, looked up): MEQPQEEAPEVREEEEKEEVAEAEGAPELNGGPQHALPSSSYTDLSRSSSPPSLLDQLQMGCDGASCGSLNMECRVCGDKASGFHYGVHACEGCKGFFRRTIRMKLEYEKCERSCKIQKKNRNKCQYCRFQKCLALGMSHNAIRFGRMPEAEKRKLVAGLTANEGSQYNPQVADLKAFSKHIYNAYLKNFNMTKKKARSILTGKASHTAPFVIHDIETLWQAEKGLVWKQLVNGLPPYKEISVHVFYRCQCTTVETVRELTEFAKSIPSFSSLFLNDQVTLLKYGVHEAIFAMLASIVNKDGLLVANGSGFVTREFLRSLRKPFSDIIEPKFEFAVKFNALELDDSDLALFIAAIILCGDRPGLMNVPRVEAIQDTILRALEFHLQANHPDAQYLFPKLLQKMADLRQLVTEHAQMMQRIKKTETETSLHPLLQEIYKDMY
Bile acid receptor (Homo sapiens), sequence (Q96RI1 whole entry, looked up): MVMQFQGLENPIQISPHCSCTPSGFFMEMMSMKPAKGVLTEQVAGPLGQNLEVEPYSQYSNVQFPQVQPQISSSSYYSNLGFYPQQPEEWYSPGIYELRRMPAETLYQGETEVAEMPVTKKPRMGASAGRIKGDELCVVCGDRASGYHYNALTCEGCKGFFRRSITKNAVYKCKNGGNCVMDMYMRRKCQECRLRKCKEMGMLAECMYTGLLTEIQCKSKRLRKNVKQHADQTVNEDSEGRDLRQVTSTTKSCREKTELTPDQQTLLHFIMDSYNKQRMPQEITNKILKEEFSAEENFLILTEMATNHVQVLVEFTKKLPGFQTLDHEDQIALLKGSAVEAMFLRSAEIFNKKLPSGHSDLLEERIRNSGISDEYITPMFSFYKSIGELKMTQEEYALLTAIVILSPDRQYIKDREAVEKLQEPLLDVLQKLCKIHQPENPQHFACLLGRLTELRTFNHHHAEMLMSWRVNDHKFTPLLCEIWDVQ
Peroxisome proliferator-activated receptor gamma (Homo sapiens), sequence (P37231 whole entry, looked up): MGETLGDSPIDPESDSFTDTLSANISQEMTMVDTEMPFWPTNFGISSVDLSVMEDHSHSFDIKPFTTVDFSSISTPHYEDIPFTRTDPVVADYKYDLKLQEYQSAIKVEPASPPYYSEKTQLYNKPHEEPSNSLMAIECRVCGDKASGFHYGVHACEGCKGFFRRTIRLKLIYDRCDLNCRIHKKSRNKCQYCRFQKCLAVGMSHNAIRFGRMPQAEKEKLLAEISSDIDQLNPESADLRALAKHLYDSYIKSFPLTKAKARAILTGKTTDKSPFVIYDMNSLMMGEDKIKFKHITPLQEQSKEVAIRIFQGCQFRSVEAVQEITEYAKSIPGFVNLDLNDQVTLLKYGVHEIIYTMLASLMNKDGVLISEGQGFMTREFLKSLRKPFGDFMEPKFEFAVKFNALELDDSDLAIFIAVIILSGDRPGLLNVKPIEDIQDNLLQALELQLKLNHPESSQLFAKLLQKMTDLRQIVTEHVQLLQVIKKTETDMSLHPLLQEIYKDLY
Vitamin D3 receptor (Homo sapiens), sequence (P11473 whole entry, looked up): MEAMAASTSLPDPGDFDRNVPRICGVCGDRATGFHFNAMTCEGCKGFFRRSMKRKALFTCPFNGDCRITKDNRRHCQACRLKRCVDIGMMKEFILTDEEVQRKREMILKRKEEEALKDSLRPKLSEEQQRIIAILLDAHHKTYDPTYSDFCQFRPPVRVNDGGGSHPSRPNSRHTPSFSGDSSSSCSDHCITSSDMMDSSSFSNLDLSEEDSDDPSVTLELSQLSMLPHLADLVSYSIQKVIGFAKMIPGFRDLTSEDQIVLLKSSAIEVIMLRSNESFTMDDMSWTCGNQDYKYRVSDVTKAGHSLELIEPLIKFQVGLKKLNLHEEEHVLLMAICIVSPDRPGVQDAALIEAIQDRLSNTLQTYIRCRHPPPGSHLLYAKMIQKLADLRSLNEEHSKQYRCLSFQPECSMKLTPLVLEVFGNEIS

CC1(C)Oc2ccc(C#N)cc2[C@@H](N2CCCC2=O)[C@@H]1O
not listed: [15] | [16] | [17] | [18] | [19] | [20]
inactive: all other assays above

COC(=O)c1cccc(Cl)c1
not listed: [9] | [11] | [20]
inactive: all other assays above

c1ccc(B(c2ccccc2)c2ccccc2)cc1
inactive: [20] | [2] | [6] | [8] | [9] | [15] | [11] | [12] | [13] | [14]
active: [1] 30.6 µM

CC(C)OC(=O)OCOP(=O)(CO[C@H](C)Cn1cnc2c(N)ncnc21)OCOC(=O)OC(C)C
active: [5] 11.9 µM
not listed: [8] | [12] | [17] | [20]
inactive: all other assays above

C[C@]12CCC(=O)C=C1CC[C@H]1[C@@H]3CC[C@](O)(C(=O)CO)[C@@]3(C)C[C@H](O)[C@@]12F
not listed: [3] | [4] | [11] | [14]
inactive: all other assays above

CC(C)CCOC(=O)c1ccccc1
not listed: [3] | [4] | [8] | [17]
inactive: all other assays above

CC1OCCC1=O (centres undefined)
inactive: [1] | [20] | [4] | [5] | [6] | [7] | [9] | [10] | [14]

C=C(C)[C@@H]1CC=C(C)CC1
inactive: [1] | [20] | [6] | [7] | [8] | [9] | [10] | [13] | [14]

COc1ccc(CCO)cc1
not listed: [3] | [4] | [11] | [12] | [17]
inactive: all other assays above

CCc1occc(=O)c1O
inactive: [1] | [20] | [2] | [6] | [8] | [9] | [15] | [16] | [12] | [13] | [14]

CCCCCCCCCOC(=O)CCCCC(=O)OCCCCCCC
not listed: [3] | [5] | [12] | [14] | [16] | [17] | [19]
inactive: all other assays above

Cn1nnc2c(C(N)=O)ncn2c1=O
not listed: [3] | [4] | [7] | [17] | [19]
inactive: all other assays above

CCC(C)C(=O)OCCc1ccccc1 (centres undefined)
not listed: [17] | [18] | [19] | [20]
inactive: all other assays above

CC(C)(CO)C(O)C(=O)NCCCO (centres undefined)
not listed: [2] | [3] | [6] | [7] | [11]
inactive: all other assays above

Cn1c(=O)c2c(ncn2CCO)n(C)c1=O
not listed: [2] | [3] | [7] | [12] | [17] | [19]
inactive: all other assays above

CNCCS(=O)(=O)O
not listed: [11] | [12] | [17] | [19] | [20]
inactive: all other assays above

CC(=O)CC(=O)Nc1ccc(C)cc1C
not listed: [2] | [3] | [8] | [11] | [18] | [19]
inactive: all other assays above

O=C(CCCCC(=O)Nc1c(I)cc(I)c(C(=O)O)c1I)Nc1c(I)cc(I)c(C(=O)O)c1I
not listed: [12] | [17] | [19] | [20]
inactive: all other assays above

C=CC(=O)CCCCC
not listed: [3] | [4] | [8] | [12] | [16] | [17] | [18] | [19]
inactive: all other assays above
